Consider 15 compounds from PubChem BioAssay.

Structures are written as SMILES. The source made the active and inactive calls.

Assay [1] in a line: small molecules captured by biotinylated probe aFSTL3 – biochemical, small-molecule microarray, fluorescence 635/667, stem cell growth factor project, primary screen (AID 1064).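 Note: measures binding of the biotinylated anti-FSTL3 antibody to printed compounds.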 The note with it: higher = more signal.
The nature of assay [2]: binders from COS7 lysate, DM2A8 probe, primary screen, torsin A project, cell lysate, small-molecule microarray, fluorescence 635/667 (AID 1065). As to conditions: higher = more signal, COS7 lysate expressing mutant human TOR1A.
A short description of assay [3]: small molecules captured by biotinylated probe aFGF2 – biochemical, small-molecule microarray, fluorescence 635/667, stem cell growth factor project, primary screen (AID 1067).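 Note: measures binding of biotinylated aFGF2 protein to printed compounds on slides; z-score merges feature fluorescence and signal-to-noise across triplicate slides.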 As to conditions: higher = more signal.
A short description of assay [4]: small molecules captured by biotinylated probe aFGF10 – biochemical, small-molecule microarray, fluorescence 635/667, stem cell growth factor project, primary screen (AID 1071).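 Note: score merges 667 nm spot intensity and signal to noise from triplicate slides.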 As to conditions: higher = more signal.
Assay [5] concerns the target Neurogenic locus notch homolog protein 2 (Homo sapiens) (UniProt Q04721). The assay can be described thus: small molecules binding Notch2 protein – biochemical, small-molecule microarray, 635 nm fluorescence, stem cell growth factors, primary screen (AID 1073). As to conditions: higher = more signal.
The target in assay [6] is Pro-neuregulin-1, membrane-bound isoform (Homo sapiens) (UniProt Q02297). The assay can be described thus: small molecules binding neuregulin-1 protein – biochemical, small-molecule microarray, fluorescence 635/667, psychiatric disease protein project, primary screen (AID 1075).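 Note: score combines 667 nm spot fluorescence with signal to noise.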 The note with it: NRG1 binding, 635 nm fluorescence, higher = more signal.
Chain of Pro-neuregulin-1, membrane-bound isoform (Homo sapiens) (Q02297 whole entry, looked up, the tested form may be a part, canonical isoform): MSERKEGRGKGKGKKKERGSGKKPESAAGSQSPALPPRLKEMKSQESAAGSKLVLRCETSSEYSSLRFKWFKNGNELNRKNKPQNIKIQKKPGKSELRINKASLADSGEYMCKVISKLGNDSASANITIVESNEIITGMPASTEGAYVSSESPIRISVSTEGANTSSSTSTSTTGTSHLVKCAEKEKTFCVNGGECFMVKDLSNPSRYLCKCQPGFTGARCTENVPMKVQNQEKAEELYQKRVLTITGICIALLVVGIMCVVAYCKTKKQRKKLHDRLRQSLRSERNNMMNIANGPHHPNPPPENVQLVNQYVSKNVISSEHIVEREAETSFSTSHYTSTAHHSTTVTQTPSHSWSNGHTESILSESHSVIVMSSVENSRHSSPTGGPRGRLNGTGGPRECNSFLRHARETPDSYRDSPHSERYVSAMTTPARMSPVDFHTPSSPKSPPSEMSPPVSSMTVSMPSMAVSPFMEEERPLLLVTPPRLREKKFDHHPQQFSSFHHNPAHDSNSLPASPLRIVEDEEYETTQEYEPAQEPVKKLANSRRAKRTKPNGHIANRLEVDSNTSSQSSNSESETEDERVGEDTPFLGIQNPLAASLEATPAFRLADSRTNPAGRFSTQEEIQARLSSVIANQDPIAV
The subject of assay [7] is Neuregulin-1 EGF-like domain. The assay can be described thus: small molecules binding NRG1 EGF domain – biochemical, small-molecule microarray, 635 nm fluorescence, primary screen (AID 1081).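 Note: binding of the protein to compounds printed on small-molecule microarray slides.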 As to conditions: higher = more signal.
Assay [8] can be described thus: FRG1 expression reporter modulators in myotubes – cell-based, C2C12 myotubes, firefly/Renilla luciferase, luminescence, FRG1 inhibition for FSHD, primary screen (AID 1084). The note with it: FRG1 promoter luciferase, higher = more signal, called active from +8 up or from −8 down.
Assay [9] can be described thus: small molecules captured by biotinylated probe aFST – biochemical, small-molecule microarray, fluorescence 635/667, stem cell growth factor project, primary screen (AID 1086).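 Note: score merges 667 nm fluorescence with signal-to-noise of each printed compound spot.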 As to conditions: higher = more signal.
Assay [10] in a line: binders of probe aHhip on microarray, primary screen, stem cell growth factor project, biochemical, small-molecule microarray, fluorescence 635/667 (AID 1087).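 Note: score merges spot fluorescence at 667nm with spot signal to noise ratio.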 The note with it: higher = more signal.

Chain of Neurogenic locus notch homolog protein 2 (Homo sapiens) (Q04721 whole entry, looked up, canonical isoform): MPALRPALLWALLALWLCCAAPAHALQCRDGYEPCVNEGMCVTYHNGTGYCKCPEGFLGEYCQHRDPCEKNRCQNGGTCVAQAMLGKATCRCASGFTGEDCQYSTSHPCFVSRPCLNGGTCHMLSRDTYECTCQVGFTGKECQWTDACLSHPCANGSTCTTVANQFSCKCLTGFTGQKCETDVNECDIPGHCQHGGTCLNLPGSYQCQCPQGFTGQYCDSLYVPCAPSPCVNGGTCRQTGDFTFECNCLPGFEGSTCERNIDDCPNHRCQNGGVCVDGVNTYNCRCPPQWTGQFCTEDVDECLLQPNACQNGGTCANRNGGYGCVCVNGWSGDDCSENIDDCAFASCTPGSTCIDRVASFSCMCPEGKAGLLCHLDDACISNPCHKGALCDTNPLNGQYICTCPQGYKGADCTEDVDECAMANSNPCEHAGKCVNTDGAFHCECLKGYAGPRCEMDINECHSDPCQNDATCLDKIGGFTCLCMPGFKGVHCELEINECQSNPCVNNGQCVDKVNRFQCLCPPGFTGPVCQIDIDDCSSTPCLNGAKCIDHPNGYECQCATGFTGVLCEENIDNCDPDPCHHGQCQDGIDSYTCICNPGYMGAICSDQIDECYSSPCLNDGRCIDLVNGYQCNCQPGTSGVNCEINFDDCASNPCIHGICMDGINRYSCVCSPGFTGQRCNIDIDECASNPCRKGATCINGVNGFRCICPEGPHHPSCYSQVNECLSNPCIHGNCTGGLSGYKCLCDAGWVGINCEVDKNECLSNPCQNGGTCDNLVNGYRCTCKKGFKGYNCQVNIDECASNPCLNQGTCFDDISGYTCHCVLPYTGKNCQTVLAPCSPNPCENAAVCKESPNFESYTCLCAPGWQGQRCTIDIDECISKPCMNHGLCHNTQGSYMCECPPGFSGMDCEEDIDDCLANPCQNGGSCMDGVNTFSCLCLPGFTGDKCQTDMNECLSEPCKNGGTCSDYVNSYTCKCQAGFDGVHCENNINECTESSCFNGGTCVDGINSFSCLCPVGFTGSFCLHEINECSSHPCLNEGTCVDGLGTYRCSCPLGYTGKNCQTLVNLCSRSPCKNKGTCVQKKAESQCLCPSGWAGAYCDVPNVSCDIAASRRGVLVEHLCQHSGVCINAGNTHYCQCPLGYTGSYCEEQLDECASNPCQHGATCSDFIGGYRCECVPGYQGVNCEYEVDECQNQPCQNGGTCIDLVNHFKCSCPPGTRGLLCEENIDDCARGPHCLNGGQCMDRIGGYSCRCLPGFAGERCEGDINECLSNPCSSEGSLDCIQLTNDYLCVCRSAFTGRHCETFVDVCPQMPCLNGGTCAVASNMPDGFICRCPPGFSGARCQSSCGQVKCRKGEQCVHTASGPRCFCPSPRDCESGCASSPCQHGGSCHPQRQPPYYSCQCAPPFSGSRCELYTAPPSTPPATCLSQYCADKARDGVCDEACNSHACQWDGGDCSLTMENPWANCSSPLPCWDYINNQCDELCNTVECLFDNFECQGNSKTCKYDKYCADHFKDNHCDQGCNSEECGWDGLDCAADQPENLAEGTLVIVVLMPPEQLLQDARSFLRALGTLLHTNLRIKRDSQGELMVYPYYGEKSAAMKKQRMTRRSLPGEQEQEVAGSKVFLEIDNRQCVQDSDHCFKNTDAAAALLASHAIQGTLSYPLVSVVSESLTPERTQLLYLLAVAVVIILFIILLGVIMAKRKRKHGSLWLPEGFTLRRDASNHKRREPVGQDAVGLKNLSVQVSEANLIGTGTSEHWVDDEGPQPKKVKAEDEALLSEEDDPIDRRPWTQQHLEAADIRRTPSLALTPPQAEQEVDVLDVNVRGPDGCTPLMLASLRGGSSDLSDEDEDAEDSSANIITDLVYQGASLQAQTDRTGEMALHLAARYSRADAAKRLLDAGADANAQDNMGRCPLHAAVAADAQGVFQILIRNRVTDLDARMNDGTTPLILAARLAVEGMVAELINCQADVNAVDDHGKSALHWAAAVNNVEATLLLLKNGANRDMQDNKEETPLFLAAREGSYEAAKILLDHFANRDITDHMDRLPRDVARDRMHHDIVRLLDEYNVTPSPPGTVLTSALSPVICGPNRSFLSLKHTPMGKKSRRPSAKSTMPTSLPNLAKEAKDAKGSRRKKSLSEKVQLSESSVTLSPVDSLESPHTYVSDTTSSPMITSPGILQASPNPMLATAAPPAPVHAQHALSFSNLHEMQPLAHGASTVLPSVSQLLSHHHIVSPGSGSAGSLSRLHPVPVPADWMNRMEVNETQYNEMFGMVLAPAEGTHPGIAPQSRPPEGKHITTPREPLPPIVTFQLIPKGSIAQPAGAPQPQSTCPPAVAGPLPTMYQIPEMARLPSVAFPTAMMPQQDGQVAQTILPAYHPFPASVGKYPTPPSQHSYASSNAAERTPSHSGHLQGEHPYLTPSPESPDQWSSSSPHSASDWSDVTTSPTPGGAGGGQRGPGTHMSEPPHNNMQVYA

In the case of `COCCCN1C(=O)[C@@]2(c3ccc([N+](=O)[O-])cc3)CC(=O)N(C3CCCCC3)[C@@H]2c2ccc(CO)cc21`, the composite z-score in [1] is -0.246; in assay [2], 0.178; in [3] it was -0.153; in assay [4] it was -0.118; in assay [5], -0.537; in assay [6], -0.214. Besides, the values for the composite z-score in assay [7], in [9] and in [10] were 0.467, -0.036 and -0.134, respectively. Further, the z-score in [8] was 1.07 (inactive).
As for `C=CCOC(=O)[C@@H]1[C@H]2C(=O)O[C@H](c3ccccc3)[C@H](c3ccccc3)N2[C@H](c2ccc(OCCOC(=O)[C@@H]3C[C@@H]4C(=O)N[C@@H](CCCC[N+](C)(C)C)C(=O)N4[C@@H]3c3cccc(OCCO)c3)cc2)[C@@]12C(=O)Nc1ccc(I)cc12`, the composite z-score stood at 0.443 in [1]; 0.54 in assay [2]; 0.0378 in [3]; 0.291 in [4]; 0.872 in assay [5]; 0.498 in assay [6]. Besides, the composite z-score in assay [7] is 1.23; in assay [9], 0.493; in [10], -0.117. Moreover, in assay [8], the z-score is 3.07 (inactive).
As for `COCCOC(=O)N1C(=O)[C@@]2(c3cc(C#CCCO)ccc31)[C@H](C(=O)N1CCN(c3ncccn3)CC1)[C@H]1C(=O)O[C@H](c3ccccc3)[C@H](c3ccccc3)N1[C@@H]2c1ccccc1OCCO`, the composite z-score in [1] is -0.545; in assay [2] it was 0.217; in assay [3] it was -0.0546; in assay [4] it was 0.537; in assay [5], 1.3; in assay [6], 1.37. Moreover, the composite z-score in [7] was 1.15; in assay [9], 0.335; in [10], -0.0296. The z-score in assay [8] was -0.428 (inactive).
As for `O=C1O[C@H](c2ccccc2)[C@H](c2ccccc2)N2[C@H]1[C@@H](C(=O)O)[C@]1(C(=O)Nc3ccc(C#CC4=CCCCC4)cc31)[C@H]2c1ccccc1OCCO`, the composite z-score in assay [1] is 0.943; in assay [2], 0.914; in assay [3], -0.0885; in [4], 0.729; in assay [5] it was 1.01; in assay [6], 1.69. Moreover, the composite z-score in assay [7] amounted to 0.994; in assay [9], 0.792; in assay [10], 1.13. In addition, the z-score in assay [8] is 0.755 (inactive).
In the case of `O=C1O[C@@H](c2ccccc2)[C@@H](c2ccccc2)N2[C@@H](c3ccc(OCCO)cc3)[C@]3(C(=O)Nc4ccccc43)[C@@H](C(=O)NC[C@H](O)c3ccccc3)[C@H]12`, the composite z-score is -0.0164 in assay [1]; 0.0007 in assay [2]; -0.019 in assay [3]; -0.0455 in assay [4]; 1.27 in [5]; 1.24 in assay [6]. In addition, the figures for the composite z-score in assay [7], in assay [9] and in assay [10] were 1.26, 0.322 and -0.145, respectively. The z-score in [8] was -2.2 (inactive).
Regarding `CN(C)C(=O)[C@]1(Cc2ccccc2N=[N+]=[N-])N=C(c2ccc(OCCCO)cc2)O[C@@H]1c1ccccc1`, the composite z-score in assay [1] stood at 0.127; in [2], 0.227; in assay [3], 0.0901; in assay [4], 0.071; in [5], 1.31; in assay [6] it was 1.78. Besides, the composite z-score in assay [7] was 1.13; in [9] it was 0.627; in assay [10], -0.374. Also, the z-score in assay [8] was -2.65 (inactive).
As to `CC(C)C[C@H]1NC(=O)[C@@]23C(=O)N[C@@H](Cc4ccccc4)C2[C@H](C)[C@@]2(C)O[C@H]2C3/C=C/C/C=C\CNC(=O)[C@H](Cc2ccccc2)NC1=O` (stereo not given in full), the composite z-score in [1] was -0.404; in [2], 0.443; in [3], -0.0973; in assay [4], 0.307; in assay [5], 0.349; in [6] it was 1.04. Moreover, the composite z-score was 0.976 in assay [7], 0.146 in assay [9] and -0.0994 in [10]. In [8], the z-score was 0.688 (inactive).
Take `CN1C(=O)C2C=CC(C(O)c3cccs3)N(Nc3ccccc3)C2C1=O` (stereo not given): the composite z-score in assay [1] was 0.0812; in [2] it was 0.552; in assay [3], -0.0628; in [4], 0.415; in [5] it was 0.94; in [6], 1.22. The composite z-score in [7] was 1.4; in [9], 0.388; in [10] it was 0.261. The z-score in assay [8] is -0.263 (inactive).
For `C=C(CCCC)/C(=C/C[C@@H](OC(C)=O)c1ccccc1OCCO)c1cnc2ccccc2c1`, the composite z-score is 0.0298 in assay [1]; 1.08 in assay [2]; -0.0633 in [3]; -0.036 in [4]; 0.13 in [5]; 0.967 in assay [6]. Moreover, the composite z-score in assay [7] is 0.95; in assay [9] it was 0.0983; in assay [10] it was 0.176. In assay [8], the z-score is -0.983 (inactive).
Consider `O=C(NCc1ccc(F)cc1)[C@H]1C[C@H]2C(=O)N[C@@H](Cc3ccccc3)C(=O)N2[C@H]1c1ccc(O)cc1`, for which the composite z-score was 1.12 in assay [1]; 0.949 in [2]; -0.185 in assay [3]; -0.685 in [4]; -0.878 in [5]; -0.242 in assay [6]. For the same compound, the composite z-score in [7] is 1.2; in [9], -0.823; in [10] it was -0.0645. Moreover, in assay [8], the z-score was 1.1 (inactive).
As for `C=CCN1C(=O)[C@]2(O[C@H](CCO)[C@@H]([Si](C)(C)c3ccc(OC)cc3)[C@@H]2C)c2cc(N3C(=O)c4cccc5cccc3c45)ccc21`, the composite z-score in [1] was -0.0848; in [2], 0.326; in assay [3] it was -0.1; in [4], 0.607; in assay [5], 0.322; in assay [6], 0.828. The composite z-score was 1.2 in [7], -0.17 in assay [9] and -0.236 in assay [10]. The z-score in [8] was -2.66 (inactive).
`C=CCOC(=O)[C@H]1[C@@H]2C(=O)O[C@@H](c3ccccc3)[C@@H](c3ccccc3)N2[C@@H](c2ccc(OCCOC(=O)[C@H]3C[C@H]4C(=O)N5CCC[C@H]5C(=O)N4[C@H]3c3ccc(O)cc3)cc2)[C@]12C(=O)Nc1ccc(I)cc12`: the composite z-score in assay [1] is 2.15; in assay [2] it was 2.13; in assay [3], 0.555; in assay [4], 0.791; in [5] it was 1.71; in [6] it was 2.72. Also, the composite z-score in assay [7] is 1.44; in [9] it was 2.72; in [10], 2.39. For the same compound, in [8], the z-score is -0.269 (inactive).
In the case of `CC1CC/C=C\[C@H]2OC34C=CCN(C(C)(C)C)C(=O)[C@H]3N(CCCCCCO)C(=O)[C@@H]4C2C(=O)O1` (stereo not given in full), the composite z-score in assay [1] was 0.237; in [2], -0.153; in assay [3] it was -0.149; in assay [4], 0.0097; in assay [5], -0.945; in assay [6] it was 0.866. For the same compound, the results for the composite z-score in assay [7], in assay [9] and in assay [10] were 1.13, -0.222 and -0.0994, respectively. The z-score in assay [8] is -1.09 (inactive).
Take `[N-]=[N+]=Nc1ccccc1C[C@]1(C(=O)NCC(O)CO)N=C(c2ccc(OCCCO)cc2)O[C@H]1c1ccccc1N=[N+]=[N-]` (stereo not given in full): the composite z-score is 0.722 in [1]; 0.0264 in [2]; 0.056 in assay [3]; 0.33 in [4]; 0.379 in [5]; 1.45 in assay [6]. In addition, the values for the composite z-score in assay [7], in assay [9] and in [10] were 0.753, 0.375 and -0.0994, respectively. For the same compound, the z-score in assay [8] was -0.516 (inactive).
With `C=CCOC(=O)[C@H]1[C@@H]2C(=O)O[C@@H](c3ccccc3)[C@@H](c3ccccc3)N2[C@@H](c2ccc(OCCOC(=O)[C@@H]3C[C@@H]4C(=O)N5CCC[C@H]5C(=O)N4[C@@H]3c3cccc(OCCO)c3)cc2)[C@]12C(=O)Nc1ccccc12`, the composite z-score in assay [1] turned out to be 0.0458; in [2], 0.629; in assay [3] it was 0.0584; in [4], 0.808; in assay [5], 0.761; in [6], 1.26. Besides, the composite z-score in assay [7] worked out at 1.31; in assay [9], 0.356; in [10] it was 0.382. The z-score in [8] is 0.999 (inactive).
